Peg3 promoter – Peg3 promoter-driven luciferase inhibitors, primary screen, cell-based, HeLa, luciferase luminescence; HeLa PEG-Prom luciferase reporter, overnight; actives 1.7% (n = 360,000); inhibition, % at 20 µM;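 active = inhibition of at least 50% at 20 µM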
CF NFkB inh – inhibitors of PAF-induced NF-kB signaling, primary screen, cell-based, GFP fluorescence, uHTS; KKLEB NF-kB-GFP reporter, GFP fluorescence overnight; inhibition, % at 5 µM; actives 0.86% (n = 360,000); AID 588850, 2011;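 active = at least 50% inhibition at 5 µM, scaled per plate between neutral and stimulator controls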;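 also: PAF is a Pseudomonas aeruginosa culture filtrate used as stimulus; plate controls were PAF-stimulated DMSO wells for no effect and unstimulated DMSO wells for full effect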
ABHD5-PLIN5 inh – ABHD5-PLIN5 interaction inhibitors, primary screen, cell lysate, split luciferase complementation, luminescence; Perilipin-5 (Homo sapiens) + 1-acylglycerol-3-phosphate O-acyltransferase ABHD5 (Homo …; Split G. princeps luciferase complementation, 4 h; inhibition, % at 4 µM; actives 0.78% (n = 360,000);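 active = inhibition above the mean inhibition across every tested compound plus 3 SD, cut at about 22% in these data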;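 also: 0% = DMSO only wells and the 100% control is not disclosed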
Target sequence (Q00G26 whole entry, looked up): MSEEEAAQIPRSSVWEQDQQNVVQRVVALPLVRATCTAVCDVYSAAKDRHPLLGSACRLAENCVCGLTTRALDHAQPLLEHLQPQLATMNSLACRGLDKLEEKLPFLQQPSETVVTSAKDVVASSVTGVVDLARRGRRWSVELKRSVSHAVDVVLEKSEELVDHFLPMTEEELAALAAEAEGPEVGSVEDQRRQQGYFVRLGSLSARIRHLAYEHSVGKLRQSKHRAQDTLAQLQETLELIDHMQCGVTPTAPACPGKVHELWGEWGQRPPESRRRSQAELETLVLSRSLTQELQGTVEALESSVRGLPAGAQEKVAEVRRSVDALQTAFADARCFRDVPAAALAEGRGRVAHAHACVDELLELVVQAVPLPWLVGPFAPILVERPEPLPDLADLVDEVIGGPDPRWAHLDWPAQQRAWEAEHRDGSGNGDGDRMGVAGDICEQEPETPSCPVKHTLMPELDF
Target sequence (Q8WTS1 whole entry, looked up): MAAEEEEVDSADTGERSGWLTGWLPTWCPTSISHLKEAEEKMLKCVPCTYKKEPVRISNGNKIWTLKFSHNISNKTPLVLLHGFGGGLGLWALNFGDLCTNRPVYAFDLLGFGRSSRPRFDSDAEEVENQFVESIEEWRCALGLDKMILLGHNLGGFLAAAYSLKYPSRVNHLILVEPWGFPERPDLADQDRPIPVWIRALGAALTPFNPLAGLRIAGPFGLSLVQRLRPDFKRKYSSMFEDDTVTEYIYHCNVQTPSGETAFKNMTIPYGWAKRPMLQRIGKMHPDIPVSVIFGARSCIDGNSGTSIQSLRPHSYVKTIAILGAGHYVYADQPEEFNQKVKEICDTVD
KKLEB cytotox – cytotoxicity in KKLEB CF airway cells, primary screen, cytotoxicity control for CF NF-kB inhibitor project, cell-based, uHTS, fluorescence assay plates. AID 602141, 2011. KKLEB CF airway cells viability, ATPlite luminescence, overnight; stronger effect = lower value; cells stimulated with P. aeruginosa culture filtrate. actives 0.36% (n = 360,000). activity change (cytotoxicity), % at 5 µM;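 active = corrected activity change at or below -50% at 5 µM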
HIF-2a inh – HIF-2a reporter inhibitors, primary screen, luminescence, 786-0 RCC cells | 786-0 RCC cells HIF-2a reporter, luciferase luminescence, overnight | inhibition, % at 18.8 µM | actives 0.72% (n = 360,000);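 active = inhibition of the luminescence signal of 40% or more relative to plate controls, in a single-dose primary screen at 18.75 µM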
TRPM1 prom inh – inhibitors of MITF-dependent TRPM1 promoter reporter, primary screen, cell-based, SK-MEL-5, single point, luciferase; inhibition, % at 12.5 µM; SK-MEL-5 TRPM1 promoter luciferase, 24 h; actives 0.83% (n = 330,000); AID 488899, 2010;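 active = mean inhibition across replicates of 60% or more, whatever share of single replicates reaches that level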
An asterisk follows results filed as active; . = no result given. The list is not random: actives were taken first. Their share in the collection is about 3%.

SMILES	Peg3 promoter	CF NFkB inh	ABHD5-PLIN5 inh	KKLEB cytotox	HIF-2a inh	TRPM1 prom inh
COc1ccc(/C=C2\SC(=S)N(CCCC(=O)N3CCN(C)CC3)C2=O)cc1	-25	-8	20	0	45*	2
COC(=O)CCSc1cc(NCCOC(C)=O)c([N+](=O)[O-])c2nonc12	10	17	-10	0	13	-2
CCCCCCN1C[C@@H](n2cc(COC(=O)c3ccccc3)nn2)[C@H](O)C[C@@H]1c1ccccc1	65*	20	4	3	-4	.
ClCc1nnc(-c2cc3c(s2)CCCC3)o1	108*	-4	-1	-14	-16	11
Cc1ccccc1NC(=O)C(Cl)=C(Cl)Cl	55*	-17	-7	12	-41	35
COc1ccc(-n2c(C)c([N+](=O)[O-])c3ccc(O)c(CN4CCCCC4)c32)cc1	10	73*	1	-33	20	18
O=C(O)c1sc2cc(C(F)(F)F)cnc2c1-c1ccccc1	16	0	-2	1	22	7
O=C(NCc1ccccc1)c1sc(=S)n2c1[nH]c(=O)c1ccccc12	14	51*	4	-19	-9	-16
CCOc1ccc(/C=C/C(O)=C2/C(=O)NC3(C)CC2c2ccccc2O3)cc1OC (stereo unspecified)	37	15	12	-11	22	51
CS(=O)(=O)Nc1cccc(NC(=O)c2cccc3c(-c4cccc(C(N)=O)c4)coc23)c1	42	15	0	-7	-118	.
CC(=O)N(C1=C(N)C(=O)c2ccccc2C1=O)C(C)C	-6	5	-5	-2	6	8
COC(=O)C1=C(C)N(Cc2ccccc2)C(=S)N[C@H]1c1cccc(F)c1	24	27	9	-9	10	.
CCOC(=O)c1c(C)n(-c2ccc(C)cc2)c2ccc(OCC(O)CNCCCO)cc12 (stereo unspecified)	105*	12	12	-15	17	70*
O=C(CCN1C(=O)/C(=C/c2ccccc2Cl)SC1=S)N1CCCC1	73*	53*	-1	-4	-11	41
CCCn1ncc(CN2CCC(C(=O)Nc3cccc(-c4cccc(F)c4)c3)CC2)c1C	60*	-8	9	-8	23	-10
O=C(C1CCCN(c2ncnc3c2nc2n3CCCCC2)C1)N1CCN(c2ccc(Cl)cc2)CC1 (stereo unspecified)	56*	-16	1	-9	22	4
CSc1ccc(S(=O)(=O)NCC(=O)OCC(=O)N(C)C2CCCCC2)cc1[N+](=O)[O-]	3	8	-5	-5	8	0
COc1ccc(NC(C)C(=O)N/N=C/c2c(O)ccc3ccccc23)cc1 (stereo unspecified)	57*	-13	3	-9	16	44
CC1(C(=O)Nc2ccc3[nH]ncc3c2)CCN1C(=O)C/C=C/c1ccccc1 (stereo unspecified)	1	-16	4	22	-3	.
CCC(C)NCCCOc1ccc(Cl)cc1C(C)(C)C (stereo unspecified)	-3	5	6	-2	9	-2
CC1CCCCC1NS(=O)(=O)c1ccc2c(c1)CCC(=O)N2 (stereo unspecified)	-8	0	-1	21	3	0
C[C@@H]1CN([C@H](C)CO)C(=O)CCCn2nncc2CO[C@H]1CN(C)Cc1cccc(C(F)(F)F)c1	13	-5	2	-3	11	.
NC(Cc1ccc(C(F)(F)F)cc1)c1csc(NC(=O)Nc2ccccc2Cc2ccccc2)n1 (stereo unspecified)	118*	92*	-12	-92*	3	.
COc1ccc(OCCNC2CCCC2)cc1	2	-9	0	-7	-8	-1
O=C(CSc1nnc(CNc2ccc(F)cc2)n1Cc1ccco1)N1CCOCC1	10	-7	-5	1	4	-2
SMILES	Peg3 promoter	CF NFkB inh	ABHD5-PLIN5 inh	KKLEB cytotox	HIF-2a inh	TRPM1 prom inh
O=c1[nH]c(SCc2ccc(OC(F)(F)F)cc2)nc2c1CCC2	2	-6	-6	-4	-12	.
O=C(CCCN1C(=O)/C(=C/c2ccccc2Cl)SC1=S)N1CCCC1	35	5	4	-11	59*	21
Cc1ccc(C(OCC(O)CNCc2ccc(F)cc2)c2ccccc2)cc1 (stereo unspecified)	100*	16	6	-12	20	-8
COC(=O)c1ccccc1NC(=O)c1cn(-c2ccc(C)c(C)c2)c(=O)c2ccccc12	52*	29	-1	-21	16	0
CC(=O)Nc1ccc(/C=C/C(=O)c2ccc3c(c2)OCCO3)cc1	-165	-6	19	-13	-26	-1
O=C(CSCc1ccccc1)N1CCN(S(=O)(=O)c2cccc(F)c2)CC1	-26	-38	-7	5	-20	-11
O=C(CCCN1C(=O)/C(=C/c2ccc3c(c2)OCO3)SC1=S)Nc1ccc(C(=O)O)cc1	19	11	5	3	69*	20
CN(C)S(=O)(=O)c1cccc(NC(=S)Nc2cccc3cnccc23)c1	7	73*	-38	-4	-8	3
CN(C1=C(NC(=O)c2ccccc2)C(=O)c2ccccc2C1=O)C1CCS(=O)(=O)C1 (stereo unspecified)	-3	44	3	2	-128	103*
C[C@@H]1O[C@@H](O[C@H]2[C@H](Oc3cc(O)c4c(c3)O[C@H](c3ccc(O)cc3)CC4=O)O[C@H](CO)[C@@H](O)[C@@H]2O)[C@H](O)[C@H](O)[C@H]1O	0	3	4	3	5	0
C=CC(=O)Nc1ccc(CN2C(=O)N(c3c(Cl)c(OC)cc(OC)c3Cl)Cc3cnc(NCCCCN(CC)CC)nc32)cc1	52*	34	13	-35	32	2
COc1cc(Br)cc(/C=N/NC(=O)Cc2ccc(C(F)(F)F)cc2[N+](=O)[O-])c1O	54*	-5	2	6	18	13
O=C(CSc1ccccn1)Nc1ccc2[nH]c(=O)[nH]c2c1	6	-1	2	2	14	-7
CC(C)(C)c1ccc(C(=O)NC(=S)NNC(=O)c2cccs2)cc1	-54	58*	-11	-40	-92	-1
NC(=O)c1oc2ccccc2c1NC(=O)c1ccc(F)cc1	12	-47	-2	3	8	.
O=C(c1cc2ccccc2o1)N(Cc1ccco1)Cc1cccs1	-5	21	-1	17	-35	-8
CN1C2=CC=CC=CC2=[N+](C)C12C([N+](=O)[O-])=CC(=[N+]([O-])[O-])C=C2[N+](=O)[O-] (stereo unspecified)	30	17	2	-16	0	70*
Cc1cccnc1C(NC(=O)C1CCN(CCOc2ccc(Cl)cc2Cl)CC1)c1ccc(Cl)cc1 (stereo unspecified)	77*	16	1	-19	-24	.

Screening data deposited in PubChem BioAssay by several laboratories.
